Compound activity from PubChem.
Only some compounds are listed: those with a hit (about 3.5% of all), similar ones and a draw of the others.
FBW7 act: human FBW7 E3 ligase activation, primary screen. Q969H0. AlphaScreen FBW7–phospho-cyclin E peptide binding, activator screen. normalized activity (activation), % at 26.1 µM. 650,000 tested, 0.13% active. AID 1259310; in the data active = normalized activity above about 1.9%;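 note: purified mutant Fbw7 with reduced substrate affinity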
TEAD-YAP block: TEAD-YAP interaction inhibition | HEK-TIYL cells, TEAD-Gal4/YAP UAS-luciferase luminescence | inhibition, % at 9.12 µM | 640,000 tested, 1.4% active; in the data active = inhibition above about 32%
MITF primary: blocks human microphthalmia-associated transcription factor; O75030; AlphaScreen MITF homodimerization, bead proximity signal; inhibition, % at 2.6 µM; 650,000 tested, 0.91% active; AID 1259374; in the data active = inhibition above about 50%
GPR151 activ: activates the human receptor GPR151. Q8TDV0. PathHunter beta-arrestin GPR151 cells, luminescence. activation, % at 11.2 µM. 650,000 tested, 1% active; in the data active = activation above about 4.9%
Target sequence (Q8TDV0 whole entry, looked up): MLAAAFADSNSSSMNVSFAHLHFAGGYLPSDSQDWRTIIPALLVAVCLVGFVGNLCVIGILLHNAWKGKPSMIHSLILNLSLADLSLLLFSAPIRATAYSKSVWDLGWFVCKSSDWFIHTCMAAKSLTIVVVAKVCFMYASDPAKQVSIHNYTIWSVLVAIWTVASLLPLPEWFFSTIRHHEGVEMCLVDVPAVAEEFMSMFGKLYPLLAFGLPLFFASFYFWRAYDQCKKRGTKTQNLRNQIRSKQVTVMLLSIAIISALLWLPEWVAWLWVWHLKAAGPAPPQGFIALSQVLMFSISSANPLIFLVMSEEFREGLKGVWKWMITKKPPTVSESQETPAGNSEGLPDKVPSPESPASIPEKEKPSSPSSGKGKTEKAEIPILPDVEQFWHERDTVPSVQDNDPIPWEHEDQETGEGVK
GPR151 conf act: human GPR151 activation, confirmation screen; shares compounds with GPR151 activ; GPR151 PathHunter beta-arrestin cells, luminescence, 90 min; % of EA-reagent control over plate median; activation, % at 11.2 µM; 6,700 tested, under 10 active;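 active = mean percent activation across replicates above the confirmation screen cutoff of 4.91%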
GPR119 ag: activates human GPR119 in a GPR151 counter-screen; shares compounds with GPR151 activ; GPR119 PathHunter beta-arrestin cells, luminescence, 90 min; 0 = compound-well median, 100 = enzyme-acceptor control; activation, % at 11.2 µM; 6,700 tested, 0.3% active; AID 1508611;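 active = mean percent activation in the counterscreen above 29.09%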;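 note: counterscreen on off-target GPR119 to flag nonselective hits from the GPR151 activator screen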
Hits are given with their value; 0 = inactive; - = not tested or not shown; ! = not confirmed by another sample.

SMILES	FBW7 act	TEAD-YAP block	MITF primary	GPR151 activ	GPR151 conf act	GPR119 ag
C=C(C)CN(CC)Cc1cc(Cl)ccc1O	0	0	0	0	-	-
Cc1cccc(CCNc2c(-c3ccccc3)c(=O)c2=O)c1	0	0	0	0	-	-
COc1ccc(C=O)cc1OC(=O)c1ccccc1	0	0	0	0	-	-
O=C(Cc1cc(=O)[nH]c(=O)[nH]1)NCc1ccc2c(c1)OCO2	0	0	0	8.6	0	0
N#Cc1ccc(/C=N/NC(=O)CCc2ccccc2)cc1	0	0	0	6.0	0	0
O=c1[nH]c(N/N=C/c2cc([N+](=O)[O-])ccc2O)nnc1Cc1ccccc1	0	0	0	6.2	0	0
O=S(=O)(Nc1ccccc1)c1ccc(NS(=O)(=O)c2c(F)cccc2F)cc1	0	0	0	5.2	0	0
COc1ccc(NC(=O)CN2C(=O)C(c3ccccc3)Oc3cccnc32)cc1OC (stereo unspecified)	0	0	0	6.3	0	0
COC(=O)c1ccc(/C=N/NS(=O)(=O)c2cc(C)ccc2C)cc1	0	0	0	5.9	0	0
CC(C)C(NC(=O)CN(c1cccc(Cl)c1Cl)S(C)(=O)=O)C(C)C	0	0	0	0	-	-
Cn1/c(=N/C(/N=c2\sc3ccccc3n2C)c2ccc(Br)cc2)sc2ccccc21 (stereo unspecified)	0	0	0	0	-	-
CC(O)c1nc2ccccc2n1Cc1cccc(Cl)c1 (stereo unspecified)	0	0	0	5.2	0	0
CCNC(=O)Nc1c(-c2ccccc2)nc2ccccn12	0	0	0	0	-	-
CCN(CC)S(=O)(=O)c1ccc(C(=O)Nc2nnc(-c3ccc(OC)cc3)o2)cc1	0	0	0	5.3	0	0
CCN1C(=O)/C(=C/c2ccc(OCc3ccc(C(=O)O)cc3)cc2)NC1=S	0	0	0	7.8	0	0
CC(=O)c1cccc(NS(=O)(=O)c2cc(Br)cnc2N)c1	0	0	0	0	-	-
O=C1c2ccccc2C(=O)N1OS(=O)(=O)c1ccccc1	0	0	0	0	-	-
Cc1cc(C(=O)Nc2ccc(F)cc2F)ccc1[N+](=O)[O-]	0	0	0	5.2	0	0
CC1=NN(c2ccc(C)c(C)c2)C(=O)/C1=C\c1ccc(N(C)C)c([N+](=O)[O-])c1	0	0	0	0	-	-
Cc1ccc(C(=O)n2nc(-c3ccco3)nc2N)cc1	0	0	0	0	-	-
O=C(CN1CCCC(c2nc3ccccc3[nH]2)C1)Nc1ccc(Cl)c(Cl)c1 (stereo unspecified)	0	0	0	0	-	-
O=C(/C=C/Nc1ccccc1O)c1ccco1	0	0	0	0	-	-
O=C(Nc1ccc([N+](=O)[O-])cc1Cl)c1ccccc1Cl	0	0	0	8.1	0	0
COc1cc2cc3c(N)c(C(=O)N4CCCC4)sc3nc2cc1OC	0	0	0	0	-	-
O=[N+]([O-])c1cccc(CN2CCN(C3CCN(Cc4ccccc4)CC3)CC2)c1	0	0	0	0	-	-
SMILES	FBW7 act	TEAD-YAP block	MITF primary	GPR151 activ	GPR151 conf act	GPR119 ag
Cc1c(C(=O)N(C)C)sc2c1c(=O)n(-c1ccc(Cl)cc1)c(=O)n2CC1OCCO1	0	0	0	6.0	0	0
Cc1nnc(SCc2ccc(F)cc2)[nH]c1=O	0	0	0	11	0	0
O=C(NCC(c1ccco1)N1CCOCC1)c1ccc(F)cc1 (stereo unspecified)	0	0	0	5.4	0	0
CCOc1ccc(NC(=O)N2CC(C)Oc3ccc(Cl)cc32)cc1 (stereo unspecified)	0	0	0	0	-	-
N#Cc1ccccc1C(Br)C(Br)C(=O)O (stereo unspecified)	0	0	0	6.0	0	0
CCOC(=O)c1ccc(NC(=S)Nc2ccccn2)cc1	0	0	0	5.0!	0	0
Cn1c2c(c(=O)n(C)c1=O)C(c1cccc(F)c1)C1=C(CC(C)(C)CC1=O)N2 (stereo unspecified)	0	0	0	18.4	0	0
COc1cc(N(C)C)c([N+](=O)[O-])cc1C(=O)NCCN1CCN(c2ccccc2)CC1	0	0	0	5.8	0	0
CN(C)CCCOC(=O)C(C)(c1ccccc1)c1ccccc1	0	0	0	0	-	-
COc1cc(OC)cc(C(=O)NNC(=O)COc2ccc3ccccc3c2)c1	0	0	0	0	-	-
Cc1ccc(CC(=O)N(CCCn2ccnc2)c2nc3ccccc3s2)c(C)c1	0	0	0	6.9	0	0
Cc1cc(=O)n(CC(=O)NCc2csc(-c3ccccc3)n2)cn1	0	0	0	0	-	-
COc1ccc(C(=O)NNc2cc(C)nc3c(C)cccc23)cc1	0	0	0	0	-	-
Cc1cccc(NC(=O)Nc2cnn(-c3cccc(C(=O)NOCc4ccccc4)c3)c2)c1	0	0	0	4.9	0	0
COc1cc(Nc2ccn3ncc(-c4cccc(C(C)=O)c4)c3n2)cc(OC)c1OC	0	0	0	0	-	-
CC(=O)N(Cc1cccnc1)Cc1cc2ccccc2[nH]c1=O	0	0	0	0	-	-
CCOc1ccccc1Nc1nnc(SCC(=O)c2ccc(OC)c(OC)c2)s1	0	0	0	0	-	-
COc1ccc(Cl)cc1C(=O)NC1C2CC3CC(C2)CC1C3 (stereo unspecified)	0	0	0	5.0	0	0
O=C(NC(=S)Nc1ncccc1O)c1ccccc1Br	0	0	0	7.6	0	0
CCOC(=O)CSc1nnc(CSc2ncccn2)n1-c1ccccc1	0	0	0	11	0	0
CCc1ccc(C(=O)Nc2ccc(Br)cc2)cc1	0	0	0	0	-	-
O=C(Nc1ccc(S(=O)(=O)N2CCCCC2c2cccnc2)cc1)c1ccccc1 (stereo unspecified)	0	0	0	0	-	-
COC(=O)CN1C(=O)C2(OCCCO2)c2cc(C)ccc21	0	0	0	0	-	-
CCCCOC(=O)Nc1ccc(S(=O)(=O)Nc2cccc([N+](=O)[O-])c2)cc1	0	0	0	5.3	0	0
Cc1cc(-c2ccccc2)nc(N2CCC(C(=O)NCc3cccs3)CC2)n1	0	0	0	10.5	0	0
SMILES	FBW7 act	TEAD-YAP block	MITF primary	GPR151 activ	GPR151 conf act	GPR119 ag
c1ccc(CNc2nc(-c3ccncc3)nc3cnccc23)cc1	0	0	0	0	-	-
COc1ccccc1-c1nnc(SCc2nnc(-c3cccc([N+](=O)[O-])c3)o2)n1C	0	0	0	6.3	0	0
CCn1cc(C(=O)N2CCCC(c3c(S(C)(=O)=O)cnc4ncnn34)C2)c(C)n1 (stereo unspecified)	0	0	0	0	-	-
O=C(CNC(=S)N(Cc1ccccc1)Cc1cccs1)NCc1ccccc1	0	0	0	0	-	-
COc1cccc(/C=N/NC(=O)C(=O)Nc2cccc(C)c2C)c1	0	0	0	0	-	-
C=CCN1C(=O)c2oc3ccccc3c(=O)c2C1c1ccccc1 (stereo unspecified)	0	0	0	6.4	0	0
COc1ccc(-c2csc(NC(=O)c3ccc(S(=O)(=O)N4CCCC4)cc3)n2)c(OC)c1	0	0	0	5.5	0	0
CC(=O)Nc1ccc(C(=O)Nc2ccc(CC(=O)O)cc2)cc1	0	0	0	0	-	-
